In PubChem BioAssay AID588742 (Southern Research Specialized Biocontainment Screening …, 2011):
Screen size: about 1,800 compounds; about 410 (23%) were called active. How the calls were made is not given here. The list is a sample of the results. Entries with a potency or affinity are not part of this list.

Test: viability of Vero cells under compound – cytotoxicity control for flavivirus capping enzyme inhibitors (AID 588742)
Conditions: cytotoxicity counter-screen; series mostly up to 40 µM
For `CC1=NN(c2ccc(Br)cc2)C(=O)/C1=C/c1ccc(-c2ccccc2C(=O)O)o1`, the outcome was “inactive”. For `Cc1ccccc1-c1ncc(CN2CCN(C3CCCCC3)C(CCO)C2)cn1` (stereo not drawn), the outcome was “inactive”. With `CC1(C)Cc2c(C#N)c(N)sc(=S)c2CS1` the outcome was “inactive”. In the case of `COc1ccc(N2C(=O)C3CCCN3C2c2cccc(Br)c2)cc1` (stereo not drawn), the outcome is reported as “inactive”. With `O=C(CCc1ccc(S(=O)(=O)N2CCOCC2)cc1)N/N=C/c1ccc(O)c(O)c1O` the outcome was “inactive”. In the case of `O=[N+]([O-])c1ccc(N/N=C/c2ccc(O)c(O)c2O)c(S(=O)(=O)N2CCOCC2)c1`, the outcome is reported as “inactive”. With `Oc1ccc2ccccc2c1C=NC12CN3CCN(CN(C3)C1)C2` the outcome was “inactive”. For `CCN(CC)c1ccc(SS(=O)(=O)O)cc1`, the outcome was “inactive”. In the case of `O=C(O)c1ccc(N(c2ccccc2)c2ccccc2)cc1`, the outcome is reported as “inactive”. With `COc1ccccc1CNC(=O)CN1C(=O)N(C)C2(CCCCC2)C1=O` the outcome was “inactive”. For `O=c1[nH]n2c(=O)c3c([nH]c2c1N=Nc1cccc(Cl)c1)CCCC3`, the outcome was “inactive”. In the case of `CC(C)CSC1=NSC2=NC(=O)/C(=C\c3ccccc3)C(=N)N12`, the outcome is reported as “inactive”. For `Nc1ccc(N2CCOCC2)c2nonc12`, the outcome was “inactive”. For `O=C(O)c1ccc(COc2ccccc2C=C2C(=O)c3ccccc3C2=O)cc1`, the outcome was “inactive”. With `Cc1ccccc1SCC(=O)OCC(=O)Nc1ccc(N(C)C)cc1` the outcome was “inactive”. For `CN(C)c1ccc(NC(=O)CCCc2ccccc2)cc1`, the outcome was “inactive”. For `O=C(O)c1cccc(NC2=C(Cl)C(=O)c3ccccc3C2=O)c1`, the outcome was “inactive”. In the case of `CC(=O)N(C(C)=O)N1C(=O)C2C3c4ccccc4C(c4ccccc43)C2C1=O` (stereo not drawn), the outcome is reported as “inactive”. With `O=C(CN1C(=O)/C(=C2\SC(=S)N(CCS(=O)(=O)O)C2=O)c2ccccc21)Nc1cccc(Br)c1` the outcome was “inactive”. For `O=C1/C(=C/c2cccc(F)c2)SC(=S)N1NS(=O)(=O)c1ccccc1`, the outcome was “inactive”. In the case of `CCNc1sc(C(=O)c2cccs2)c(N)c1C#N`, the outcome is reported as “inactive”. For `CC(C)CN1C(=O)/C(=C/c2ccco2)NC1=S`, the outcome was “inactive”. For `Cc1cccc(OC(C)C(=O)OCC(=O)Nc2sccc2C(N)=O)c1` (stereo not drawn), the outcome was “inactive”. With `CC(=O)C1CCC2C3CCC4=CC(=O)CCC4(C)C3(Br)C(=O)CC12C` (stereo not drawn) the outcome was “inactive”. For `COC(=O)CCC(=O)OC1(C)C(=O)C2=CN(Cc3ccccc3)C(c3ccc(OC)cc3)=CC2=C(Br)C1=O` (stereo not drawn), the outcome was “inactive”. In the case of `O=c1c([N+](=O)[O-])c(O)c2ccccc2n1Cc1ccccc1`, the outcome is reported as “inactive”. In the case of `Nc1nc(N=Nc2ccc(O)cc2)cc(=O)[nH]1`, the outcome is reported as “inactive”. For `Cc1cc(C(=O)O)ccc1-c1ccc(/C=C2\NC(=O)N(Cc3ccc(F)cc3)C2=O)o1`, the outcome was “inactive”. In the case of `CCS(=O)(=O)c1nc(S(=O)(=O)c2ccc(Cl)cc2)c(N2CCC(O)CC2)s1`, the outcome is reported as “inactive”. For `O=C1C2C3CCCC3=C3CCCC3C2C(=O)N1c1cccc(Cl)c1` (stereo not drawn), the outcome was “inactive”. For `O=C(O)c1cccc(Nc2nc3ccccc3nc2NS(=O)(=O)c2cccs2)c1`, the outcome was “inactive”. For `Cc1ccc(N2NC(=O)/C(=C/c3ccc(-c4ccc(Cl)c(C(=O)O)c4)o3)C2=O)cc1C`, the outcome was “inactive”. For `O=C1C(Cl)=C(Oc2ccccc2)C(=O)c2ccccc21`, the outcome was “inactive”. With `COc1cccc(/C=C2\C(=O)C(=O)c3ccccc32)c1` the outcome was “inactive”. In the case of `CC(=O)OCC1=C(C(=O)O)N2C(=O)C(NC(=O)c3ccc(COc4cccc(Cl)c4Cl)o3)C2SC1` (stereo not drawn), the outcome is reported as “inactive”. For `O=C(NCCCN1CCOCC1)c1ccc(NS(=O)(=O)c2ccccc2)cc1`, the outcome was “inactive”. For `O=C(c1c(F)cccc1F)N1CCCC1`, the outcome was “inactive”. For `Oc1ccc(/C=N/Nc2ccc(Cl)nn2)c(O)c1O`, the outcome was “inactive”. In the case of `C#CCOc1ccc(/C=C2/C(=O)N(c3ccc(S(N)(=O)=O)cc3)N=C2C)cc1OC`, the outcome is reported as “inactive”. For `O=C(CCN1C(=O)/C(=C\c2ccccc2F)SC1=S)Nc1ccc(C(=O)O)c(O)c1`, the outcome was “inactive”. With `COC(=O)c1sc(N2C(=O)C(O)=C(C(=O)c3ccc(C)o3)C2c2ccc([N+](=O)[O-])cc2)nc1C` (stereo not drawn) the outcome was “inactive”. With `CC[n+]1c(/C=C2\C=C(C)CC(C)(C)C2)sc2ccccc21` the outcome was “inactive”. With `O=C(O)c1cccc(N2C(=O)c3cc([N+](=O)[O-])cc4cc([N+](=O)[O-])cc(c34)C2=O)c1` the outcome was “inactive”. For `CC1=NN(c2ccccc2)C(=O)/C1=C\c1ccc(Oc2ccc([N+](=O)[O-])cc2[N+](=O)[O-])cc1`, the outcome was “inactive”. In the case of `O=C(c1cccc(S(=O)(=O)N2CCOCC2)c1)N(Cc1ccc(F)cc1)Cc1ccco1`, the outcome is reported as “inactive”. In the case of `Cc1ccc(C2/C(=C(/O)c3ccc(Br)cc3)C(=O)C(=O)N2Cc2ccco2)o1` (stereo not drawn), the outcome is reported as “inactive”. With `CCc1ccc([C@@H]2CC=C(C(=O)O)[C@H](c3ccc(C)cc3)N2S(=O)(=O)c2ccc(C)cc2)cc1` the outcome was “inactive”. With `O=C(O)/C=C/C(=O)c1c(-c2ccccc2)[nH]c2ccccc12` the outcome was “inactive”. In the case of `CCc1ccc(NC(=O)C2=CC=CN3CCS(=O)(=O)N=C23)cc1`, the outcome is reported as “inactive”. With `Cc1noc(NS(=O)(=O)c2ccc(NC(=O)c3ccccc3NS(=O)(=O)c3ccc(F)c(F)c3)cc2)c1C` the outcome was “inactive”. In the case of `O=C1C(Cl)=C(N2CCOCC2)C(=O)N1c1ccc(Br)cc1`, the outcome is reported as “inactive”. For `Cc1ccc(C)c(OCC(=O)NCC2COc3ccccc3O2)c1` (stereo not drawn), the outcome was “inactive”. For `COc1nc(OC)nc(N2CCC(C(=O)NC3CC3)CC2)n1`, the outcome was “inactive”. In the case of `O=C(O)CN1C(=O)/C(=C\c2cc(Br)ccc2OCc2ccc(Cl)cc2)SC1=S`, the outcome is reported as “inactive”. For `O=C(O)CCN1C(=O)/C(=C\c2cccc(Oc3ccccc3)c2)SC1=S`, the outcome was “inactive”. In the case of `COc1cc(/C=C2/S/C(=N/S(=O)(=O)c3ccccc3)NC2=O)c([N+](=O)[O-])cc1OC`, the outcome is reported as “inactive”. With `O=C1OC(c2ccccc2)(c2cc(Br)c(O)c(Br)c2)c2ccccc21` (stereo not drawn) the outcome was “inactive”. With `O=C(O)C(Cc1ccccc1)N1C(=O)c2c(Cl)c(Cl)c(Cl)c(Cl)c2C1=O` (stereo not drawn) the outcome was “inactive”.
